Reference: PubChem BioAssay AID463193 (University of Pittsburgh Molecular Library Screening Center, 2010)
Out of some 190,000 compounds screened, about 1,900 (1%) were called active.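 Rule for the calls: active = percentage of spot-positive cells more than 3 SD above its plate mean, without a fluorescence outlier flag or 80% toxicity; inconclusive = no clear call, values can overlap the other calls; inactive = the rest.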 For the sample, actives were picked, then their nearest neighbours and some compounds at random.

test: autophagy modulators in MEF cells, primary screen, imaging, high-content, MEF GFP-LC3 (AID 463193); details: MEF GFP-LC3 puncta imaging, at 10 µM; % cells with GFP-LC3 spots: stronger effect = higher value; toxicity: measured here: cell loss, nuclei count;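 for % cells with GFP-LC3 spots: spot-positive cell cutoff set from DMSO-treated cells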;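 for toxicity: cell loss after 18 h compound exposure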

Compound	% cells with GFP-LC3 spots	toxicity [%]
O=C(CSc1nc(-c2ccco2)cc(C(F)(F)F)n1)N1CCc2ccccc2C1	0.274% (inactive)	-3.54
CCC(=O)/C=C1\Sc2ccccc2N1CC	7.46% (inactive)	-11.3
O=C(NCCc1c[nH]c2ccccc12)C(=O)NCC1CCCO1 (centres undefined)	2.06% (inactive)	4.43
Cc1ccccc1OCC(=O)Nc1nc(C)c(C(=O)N(C)C)s1	28.3% (inactive)	-9.79
CC(Oc1ccc(F)cc1F)C(=O)/C=C/N(C)C (centres undefined)	6.77% (inactive)	7.51
Cc1ccc2nc(-c3ccccn3)cc(C(=O)Nc3ccc4c(c3)OCO4)c2c1	4.19% (inactive)	13.2
O=Cc1cn(Cc2ccccc2)nc1-c1cccnc1	0.945% (inactive)	1.14
Cc1nc(Nc2ccc3c(c2)OCCO3)c2nnn(Cc3ccccc3Cl)c2n1	8.6% (inactive)	4.03
COc1cc(OC)c(C(=O)Nc2ccccc2-c2ccccc2)cc1OC	7.38% (inactive)	-2.46
COc1ccc(CC(=O)NCc2nnc(SCC(=O)Nc3ncc(C)s3)n2C)cc1	3.99% (inactive)	-3.03
CCC(C)(C)NC(=O)/C=C/c1cc(OC)c(OC)c(S(=O)(=O)N2CCc3ccccc32)c1	11.3% (inactive)	20
CC1CCN(C2=NC(=O)/C(=C/c3cn[nH]c3-c3ccccc3)S2)CC1	4.99% (inactive)	5.05
CCC(=O)Nc1cc(C(F)(F)F)ccc1N1CCCC1	0.264% (inactive)	-3.5
COc1cccc2sc(NNC(=O)c3nc4ccccc4s3)nc12	8.59% (inactive)	0.117
CC1(C)CC(=O)c2ccc(O)cc2O1	1.01% (inactive)	7.65
C=CCNC(=O)CCCOc1cccc(C)c1	10.7% (inactive)	16.1
C=CCC(C(=O)c1ccccc1)[N+](C)(C)CC=C (centres undefined)	2.53% (inactive)	-14.3
CCc1ccc(NC(=O)Cn2nc(C)c([N+](=O)[O-])c2C)cc1	13.4% (active)	38.8
CCCCN(CC(=O)NC(C)(C)C)C(=O)C(=O)Nc1ccc2c(c1)OCCO2	0.957% (inactive)	5.19
Cc1cc(C)c2c(n1)nn1c(N3CCN(c4cccc(Cl)c4)CC3)cc(C)nc21	11.4% (active)	3.85
CCN1C(=O)/C(=c2\s/c(=C3\Sc4ccccc4N3C)c(=O)n2C)N(C)C1=S	1.17% (inactive)	19.3
CC1CC2=C(CC1/C=N/NC(N)=S)C(C)(C)CCC2 (centres undefined)	39.4% (active)	20
